Experimental data as given in PubChem BioAssay (Tox21).
Results filed as inconclusive are left out. Active and inactive are the calls of the source. Calls come from the whole dose curve; as a rule, active = well fitted inhibition curve with a large enough effect in the repeat runs; inconclusive = weak or mixed curves; inactive = no such curve, though single readings can be large or run the other way.
% is set by controls: 0 for no effect and ±100 for the full control effect; potency is the fitted concentration of half-maximal effect.

These compounds were tested against Estrogen receptor (Homo sapiens) (UniProt P03372) (assay: qHTS assay to identify small molecule antagonists of the estrogen receptor alpha (ER-alpha) signaling pathway using the BG1 cell line in the presence of 0.1 nM 17-beta-estradiol (AID 1259244; note: nearly all actives have a fitted effect of over 50% in size)). Conditions: VM7Luc4E2 (BG1) ERE-luciferase, antagonist mode, 0.1 nM E2, 22 h; series mostly up to 92.4 µM; activity change, negative = inhibition: at the top concentration.
Estrogen receptor (Homo sapiens), sequence (P03372 whole entry, looked up): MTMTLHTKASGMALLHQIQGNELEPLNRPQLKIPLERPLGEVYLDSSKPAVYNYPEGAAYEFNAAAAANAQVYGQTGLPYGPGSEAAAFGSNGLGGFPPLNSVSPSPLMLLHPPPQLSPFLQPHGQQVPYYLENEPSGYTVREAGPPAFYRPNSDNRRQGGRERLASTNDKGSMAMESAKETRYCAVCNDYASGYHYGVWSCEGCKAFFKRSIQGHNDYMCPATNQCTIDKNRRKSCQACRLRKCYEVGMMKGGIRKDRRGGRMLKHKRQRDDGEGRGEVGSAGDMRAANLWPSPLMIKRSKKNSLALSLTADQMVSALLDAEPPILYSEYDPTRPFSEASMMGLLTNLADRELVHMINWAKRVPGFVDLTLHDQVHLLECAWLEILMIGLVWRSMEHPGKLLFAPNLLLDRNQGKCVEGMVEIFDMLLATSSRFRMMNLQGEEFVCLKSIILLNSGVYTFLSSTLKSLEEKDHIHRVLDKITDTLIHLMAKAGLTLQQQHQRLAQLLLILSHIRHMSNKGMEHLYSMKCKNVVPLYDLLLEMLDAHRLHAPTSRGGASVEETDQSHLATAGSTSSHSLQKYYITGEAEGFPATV
Text: National Center for Advancing Translational Sciences [NCATS]
NIH Chemical Genomics Center [NCGC]
U.S. Environmental Protection Agency [EPA]
National Institutes of Environmental Health Sciences [NIEHS]
National Toxicology Program [NTP]
U.S. Food and Drug Administration [FDA]
Estrogen receptor (ER), a member of the nuclear hormone receptor plays an important role in development, metabolic homeostasis and reproduction. Two subtypes of ER, ER-alpha and ER-beta, have similar expression patterns with some uniqueness in both types. Endocrine disrupting chemicals (EDCs) and their interactions with steroid hormone receptors like ER causes disruption of normal endocrine function. Therefore, it is important to understand the effect of environmental chemicals in ER signaling pathway. For identifying ER antagonists, VM7Luc4E2 cell line was used to screen against Tox21 compound libraries.
VM7Luc4E2 cell line (provided by Denison MS, University of California) endogenously express full-length ER-alpha and is stably transfected with a plasmid containing four estrogen responsive elements (ERE) upstream of a luciferase reporter gene. The current screening for identification of ER-alpha inhibitors against Tox21 compound libraries used lower concentration (0.1 nM) of 17beta-Estradiol as a stimulator.
Tox21 Assay Protocol Summary:
VM7Luc4E2 cells were cultured in phenol red free assay medium containing 10% charcoal stripped FBS for 5 days prior to the assay. The cells were dispensed at 4,000 cells/well in 4 uL of assay medium into white wall/solid-bottom 1536-well plates (Corning Life Sciences, Corning, NY) using a Multidrop Combi (ThermoFisher Scientific, Waltham, MA) dispenser. After the assay plates were incubated at 37C and 5% CO2 for 24 hr, 23 nL of compounds dissolved in DMSO, positive controls or DMSO only was transferred to the assay plates by a Pintool station (Kalypsys, San Diego, CA). The transfer of compounds was followed by the addition of 1 uL of 0.1 nM (final concentration) agonist (17beta-Estradiol)/assay medium using a Flying Reagent Dispenser (FRD, Aurora Discovery, San Diego, CA). The plates were incubated at 37C and 5% CO2 for 22 hr. For luciferase reporter gene assay, 4 uL of ONE-Glo reagent (Promega Corporation, Madison, WI) was added to each well using the FRD and after 30 min incubation at room temperature luminescence intensity was measured using ViewLux plate reader (PerkinElmer, Shelton, CT).
For `Cc1ccc(N(CC2=NCCN2)c2cccc(O)c2)cc1`, the “activity change, negative = inhibition” value was -13.4% [at 42.5 µM] (inactive).
For `CCC(C)(C)C(=O)O`, the “activity change, negative = inhibition” value was 20.3% (inactive).
For `CCC(Cl)CC(Cl)C(Cl)C(Cl)C(Cl)C(C)Cl` (stereo not given), the activity change, negative = inhibition was 63.4% [at 19 µM] (inactive).
For `COc1ccc(C(=O)NCc2ccc(OCCN(C)C)cc2)cc1OC`, the “activity change, negative = inhibition” value was -5.36% [at 42.5 µM] (inactive).
For `CC(C)(C)NCC(O)COc1cccc2c1C[C@H](O)[C@H](O)C2` (stereo not given in full), the “activity change, negative = inhibition” value was -0.518% [at 42.5 µM] (inactive).
For `Cc1oc(=O)oc1COC(=O)[C@@H]1N2C(=O)[C@@H](NC(=O)[C@H](N)c3ccccc3)[C@H]2SC1(C)C`, the “activity change, negative = inhibition” value was 12.9% [at 42.5 µM] (inactive).
For `CC(=O)OC(C)C[N+](C)(C)C` (stereo not given), the “activity change, negative = inhibition” value was -1.07% [at 42.5 µM] (inactive).
In the case of `Cc1cc([N+](=O)[O-])ccc1N`, the “activity change, negative = inhibition” value is reported as 4.9% (inactive).
For `CCN(CC)CCOc1ccccc1C(=O)CCc1ccccc1`, the “activity change, negative = inhibition” value was -11.4% [at 42.5 µM] (inactive).
In the case of `O=C1[C@@H]2[C@H]3CC[C@H](C3)[C@@H]2C(=O)N1CCCCN1CCN(c2ncccn2)CC1`, the “activity change, negative = inhibition” value is reported as 5.16% [at 42.5 µM] (inactive).
In the case of `CC(C)c1ccc(C#N)cc1`, the “activity change, negative = inhibition” value is reported as -4.05% (inactive).
`CCOc1ncc(F)c(=O)[nH]1` was tested, and the “activity change, negative = inhibition” value was -5.78% [at 42.5 µM] (inactive).
`CO[C@@H]1[C@@H](OC)[C@H](C)[C@@](O)(CC(=O)O)O[C@H]1[C@H](C)[C@H]1O[C@@]2(CC[C@@](C)([C@H]3CC[C@@](C)([C@@H]4O[C@@H]([C@H]5O[C@](C)(O)[C@H](C)C[C@@H]5C)C[C@@H]4OC4C[C@H](OC)[C@@H](OC)[C@H](C)O4)O3)O2)C[C@H](O)[C@H]1C` (stereo not given in full) was tested, and the Potency was 11.9 µM (active).
With `O=C(O)CNC(=O)c1ccccc1I` the “activity change, negative = inhibition” value was 2.99% [at 42.5 µM] (inactive).
`c1ccc(CCCc2ccncc2)cc1` was tested, and the “activity change, negative = inhibition” value was -25.2% (inactive).
For `CC(C)C(O)C(C)(C)CO` (stereo not given), the Potency was 9.99 µM (active).
In the case of `CCSC(=O)N(CC)CC`, the “activity change, negative = inhibition” value is reported as 0.0868% (inactive).
`CCCCCCC(O)CCOC(C)=O` (stereo not given) was tested, and the “activity change, negative = inhibition” value was 0.0153% [at 240 µM] (inactive).
For `CN(C)CC/C=C1\c2ccccc2Sc2ccc(Cl)cc21`, the “activity change, negative = inhibition” value was -17.4% [at 42.5 µM] (inactive).
For `CC(C)(C)C(O)/C=C/c1ccc2c(c1)OCO2` (stereo not given), the “activity change, negative = inhibition” value was 10.6% [at 42.5 µM] (inactive).
With `Nc1ccc(NC(=O)c2ccc(N)cc2)cc1` the “activity change, negative = inhibition” value was -16.4% (inactive).
For `COc1cc(NCc2ccc3nc(N)nc(N)c3c2C)cc(OC)c1OC`, the “activity change, negative = inhibition” value was -32.1% [at 42.5 µM] (inactive).
`CCCCC[C@H](O)/C=C/[C@H]1[C@H](O)CC(=O)[C@@H]1C/C=C\CCCC(=O)O` was tested, and the “activity change, negative = inhibition” value was 19.6% [at 42.5 µM] (inactive).
`COc1ccc(C2C(=O)c3ccccc3C2=O)cc1` was tested, and the “activity change, negative = inhibition” value was 7.92% [at 42.5 µM] (inactive).
In the case of `CN=C(N)NC(=O)Nc1c(C)cccc1C`, the “activity change, negative = inhibition” value is reported as 5.95% [at 42.5 µM] (inactive).
For `CCOC(=O)c1ccc(NC(=O)CN2CCCCC2)cc1`, the “activity change, negative = inhibition” value was 43.5% [at 42.5 µM] (inactive).
In the case of `CC[C@H]1OC(=O)[C@H](C)[C@@H](O[C@H]2C[C@@](C)(OC)[C@@H](O)[C@H](C)O2)[C@H](C)[C@@H](O[C@@H]2O[C@H](C)C[C@H](N(C)C)[C@H]2O)[C@](C)(O)C[C@@H](C)/C(=N\OCOCCOC)[C@H](C)[C@@H](O)[C@]1(C)O`, the “activity change, negative = inhibition” value is reported as -17.8% [at 42.5 µM] (inactive).
`CNc1c2c(nn1C)CCCC2` was tested, and the “activity change, negative = inhibition” value was -9.79% [at 42.5 µM] (inactive).
In the case of `COc1ccc(-n2nc(C(F)F)cc2-c2ccc(S(C)=O)cc2)cc1` (stereo not given), the “activity change, negative = inhibition” value is reported as 3.27% (inactive).
In the case of `O=C(Oc1ccccc1)c1ccc2ccccc2c1O`, the “activity change, negative = inhibition” value is reported as 48.3% (inactive).
For `CC(C)C1CCC(C(=O)N[C@H](Cc2ccccc2)C(=O)O)CC1` (stereo not given in full), the “activity change, negative = inhibition” value was -1.6% [at 42.5 µM] (inactive).
For `CC(C)OC(=O)c1ccccc1C(=O)OC(C)C`, the “activity change, negative = inhibition” value was -16.9% (inactive).
In the case of `CCO[Si](C)(CCCOCC1CO1)OCC` (stereo not given), the “activity change, negative = inhibition” value is reported as -0.314% (inactive).
With `CC1=C2[C@@H]([C@H](C)CC[C@H]2/C=C(\C)C(=O)O)[C@H](O)C1` the “activity change, negative = inhibition” value was -0.681% (inactive).
For `CC(=O)OCCC1CCCCC1`, the “activity change, negative = inhibition” value was -2.52% (inactive).
`O=C(C(=O)c1ccco1)c1ccco1` was tested, and the “activity change, negative = inhibition” value was 19.1% (inactive).
In the case of `O=C(O)c1cccc(C[C@@H]2COc3ccc(OCc4nc5cc(F)ccc5s4)cc3[C@@H]2O)c1`, the “activity change, negative = inhibition” value is reported as 0.589% (inactive).
With `c1ccc(CNc2ncnc3c2ncn3C2CCCCO2)cc1` (stereo not given) the “activity change, negative = inhibition” value was 51.5% (inactive).
In the case of `c1ccc2sc(SSc3nc4ccccc4s3)nc2c1`, the activity change, negative = inhibition is reported as 1.45% [at 19 µM] (inactive).
`CC[C@H]1OC(=O)[C@H](C)[C@@H](O[C@H]2C[C@@](C)(OC)[C@@H](O)[C@H](C)O2)[C@H](C)[C@@H](O[C@@H]2O[C@H](C)C[C@H](N(C)C)[C@H]2O)[C@](C)(O)C[C@@H](C)CN(C)[C@H](C)[C@@H](O)[C@]1(C)O` was tested, and the “activity change, negative = inhibition” value was 0.0242% [at 42.5 µM] (inactive).
